In PubChem BioAssay AID1347434 (National Center for Advancing Translational Sciences (NCATS), 2020):
Among all 1,200 compounds or so, about 30 (2%) were called active. Another 23% or so got no clear call; they are omitted. Only a selection was taken, and actives are over-represented in it overall. Values without a mark were called inactive. The call rests on the fitted dose curve; in most records, active means well fitted inhibition curve with a large enough effect; inconclusive means small, poorly fitted or top-dose-only effect; inactive means flat fitted curve, though single readings scatter.

Target: Single-stranded DNA cytosine deaminase (Homo sapiens) (UniProt Q9GZX7)
Sequence (Q9GZX7 whole entry, looked up): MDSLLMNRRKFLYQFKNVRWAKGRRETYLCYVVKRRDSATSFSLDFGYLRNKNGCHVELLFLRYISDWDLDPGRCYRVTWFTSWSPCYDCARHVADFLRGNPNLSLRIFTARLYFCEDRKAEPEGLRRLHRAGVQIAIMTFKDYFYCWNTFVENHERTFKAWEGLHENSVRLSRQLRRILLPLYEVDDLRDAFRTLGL
Assay: Confirmatory qHTS assay for inhibitors of Activation Induced Cytidine Deaminase (AID): AID signals
Settings: recombinant AID, FRET deamination/UDG coupled fluorescence, 4 h; series mostly up to 115 µM; activity, negative = inhibition: at the top concentration
Source text: Assay Provider (PI) Patricia Gearhart Ph.D. National Institute on Aging National Institute of Health (NIH), Bethesda, MD Assay Provider (PI) Rahul Kohli Ph.D. Perelman School of Medicine University of Pennsylvania, Philadelphia, PA Activation-Induced Deaminase (AID) is a cytosine deaminase which converts cytosine into uracil within stretches of ssDNA. The presence of uracil in DNA initiates a cascade of mutagenic DNA repair to introduce point mutations and DNA double strand breaks. Specific targeting of AID to the immunoglobulin heavy chain loci (Igh) promotes mutagenesis in the antibody variable region for somatic hypermutation (SHM) or switch regions leading to class switch recombination (CSR). However, AID also plays a role in accumulating unnecessary mutations across the genome. Mis-targeting of AID results in the initiation of tumor development and leads to greater drug resistance among cancer cells when continually expressed. To identify an AID inhibitor, a small molecule library will be screened in collaboration with NCATS core facility at NIH. To confirm biological function, inhibitors will be examined in an in vitro murine B-cell activation assay and subsequent secondary validation screens. Top molecules will be further screened to identify inhibitory efficacy against a wild type primary splenocytes assay. Using these approaches, we hope to identify a small molecule with great efficacy and low toxicity for use as a molecular probe to further characterize AID's intricacies, or even as a therapeutic. A FRET based analysis of cytosine deamination, was developed to identify potential inhibitors of AID catalytic activity. This screen has two signal output, Read 1 evaluates the AID inhibition response. The second readout (Read 2) evaluates UDG response and is uses as a counterscreen to exclude false positive inhibitors. Inhibition in AID and inactivity in the UDG signal is the desired outcome for this assay.
PROTOCOL TABLE SEQUENCE No. (e.g., 1, 2, 3, etc.); […] (e.g., Cells, Incubation, Reagent, etc.); VALUE; DESCRIPTION 1a; Reagent; 3 uL; [4/3x] 1 uM AID/2.67 U/mL UDG 1b; Reagent; 3 uL; 2 U/mL UDG 1c; Reagent; 3 uL; 1 uM AID 2a; Compound; 46 nL; Follow-up plates (0.64 uM - 10 mM) 2b; Control; 46 nL; ATA (16.4 nM - 10 mM) 3; Time; 10 min; incubation at room temperature 4; Reagents; 1 uL; [4x] 250 nM DJC20 / 250 nM DJC23 [Substrate] 5; Time; 4 hr; incubation at room temperature 6; Reagent; 4 uL; [2x] 250 mM NaOH 7; Time; 15 sec; centrifuge at 1000 rpm 8; Time; 30 min; incubation at room temperature 9a; Detection; fluorescence (Read 1: AID); EnVision (PerkinElmer) plate reader, 540 excitation and 590 emission filters 9b; Detection; fluorescence (Read 2: UDG); EnVision (PerkinElmer) plate reader, 560 excitation and 665 emission filters NOTES (numbers refer to sequence above) 1a; Reagents were dispensed in a medium-binding black solid-bottom Greiner plates (789176F) using a BioRptr liquid dispenser. Dispense 3 uL of [4/3x] 1 uM AID (provided by Kohli lab) and [4/3x] 2 U/mL UDG (NEB M0280L) into columns 1, 2, 5 to 48. 1b; Dispense 3 uL of [4/3x] 2 U/mL UDG into column 3. 1c; Dispense 3 uL of [4/3x] 1 uM AID into column 4. 2a; Compound ([…] [uM]: 0.64; 3.2; 16; 80; 400; 2,000; 10,000; 20,000) double pin-transferred (Dip Factor = 2) using the Kalypsys (Wako USA) pintool equipped with a 1536 pinhead for a final concentration range of 7.32 nM - 114 uM. 2b; 10 mM Aurintricarboxylic Acid (Sigma A1895) (ATA, 8-point, n = 2, 1:2.5 dilution in column 2) double pin-transferred (Dip Factor = 2) using the Kalypsys (Wako USA) pintool equipped with a 1536 pinhead for a [final] range of 186 nM - 114 uM. 3; Room temperature incubation. 4; Dispense 1 uL of substrate mixture from the Kohli lab [4x] […] DJC20 and [4x] 250 nM DJC23 into columns 1 to 48 . 5; Room temperature incubation. 6; Dispense 4 uL of […] [2x] 250 mM NaOH into columns 1 to 48. 7; Centrifugation step to remove bubbles. […]
On the % scale 0 is the no-effect control and ±100 the full control effect; potency means the concentration at half of the fitted maximal effect.

Row | SMILES | activity, negative = inhibition [%] | Potency
1 | CCN(CC)CCNC(=O)c1ccc2c(=O)n3nc(Nc4ccccc4OC)sc3nc2c1 | -25.4 | –
2 | CCOc1ccc(CNCc2c(C(=O)O)n(Cc3ccccc3F)c3cc(OC)ccc23)cc1 | 1.08 | –
3 | COc1cccc(-n2c(-c3cccc(F)c3)nc3c(cnn3-c3ccc(C)cc3)c2=O)c1 | -15.5 | –
4 | Cc1ccc(-c2ccc(=O)n(CC(=O)Nc3ccc(C)cc3Cl)n2)cc1 | -24.2 | –
5 | N#C/C(=C\c1ccc(-c2ccccc2C(=O)O)o1)c1nc2ccccc2[nH]1 | 33.8 | –
6 | C[N+](C)(CCCCCC[N+](C)(C)CCCN1C(=O)c2cccc3cccc(c23)C1=O)CCCN1C(=O)c2cccc3cccc(c23)C1=O | – | 5.01 µM (active)
7 | COc1cc(Cl)c(C)cc1NC(=O)CSc1ncc(S(=O)(=O)c2ccc(C(C)(C)C)cc2)c(=O)[nH]1 | -18.9 | –
8 | O=C(NCCc1ccccc1)c1sc2ncccc2c1-n1cccc1 | -19.5 | –
9 | Cc1ccc(C)c(N2CCN(C(=O)Cn3nc(Cc4cccnc4)c4ccccc4c3=O)CC2)c1 | -7.71 | –
10 | Cc1cccc(N2CCN(C(=O)c3sc4nc5n(c(=O)c4c3C)CCC5)CC2C)c1 (stereo not given) | -8.89 | –
11 | Cc1ccccc1C(=O)Nc1sc2c(c1C(=O)O)CCC(C(C)(C)C)C2 (stereo not given) | -5.24 | –
12 | COc1ccc(-c2nc3c(c(SCC(=O)Nc4ccc(C(=O)O)cc4)n2)Cc2ccccc2O3)cc1 | 10.8 | –
13 | Cc1oc(-c2cccc(Br)c2)nc1Cn1c(SCc2cccc(F)c2)nc2cccnc21 | 0.648 | –
14 | Cc1ccc(Cn2cc(S(=O)(=O)c3ccc(C)cc3)c(=O)c3cc(F)c(N4CCCC4)cc32)cc1 | -1.5 | –
15 | Cc1ccc(Cl)cc1NC(=O)C(C)n1nc(-c2ccccc2)ccc1=O (stereo not given) | -16.4 | –
16 | COc1cccc(CNC(=O)c2oc3c(c2C)-c2nn(Cc4cccc(Cl)c4)cc2CC3)c1OC | 14.5 | –
17 | CCc1ccc(OCC(=O)N(Cc2ccc(Cl)cc2)C2CCS(=O)(=O)C2)cc1 (stereo not given) | -5.69 | –
18 | Cc1ccc(S(=O)(=O)N2CCCC2C(=O)Nc2ccc(Br)cc2)cc1 (stereo not given) | -1.15 | –
19 | COc1ccc(C(=O)c2sc3nc4c(c(C(F)(F)F)c3c2N)CN(C(C)=O)CC4)cc1OC | 6.76 | –
20 | CC(C)(C)OC(=O)N1CCC(c2c(C(=O)NCCN3CCC(Cc4ccccc4)CC3)cnn2-c2ccccc2)CC1 | -19.5 | –
21 | COc1ccc(CCNC(=O)c2c[nH]n3c(=O)c(Cc4ccccc4Cl)c(C)nc23)cc1OC | -6.89 | –
22 | CCc1ccc(S(=O)(=O)c2cnc3ccc(OC)cc3c2N2CCCC(C)C2)cc1 (stereo not given) | -7.45 | –
23 | CCC(=O)Oc1c(Sc2ccc(Cl)cc2)c(C)nn1-c1ccccc1 | 5.67 | –

Row | SMILES | activity, negative = inhibition [%] | Potency
24 | COc1ccc(NC(=O)CSc2nc3nc(C)c(Cc4ccccc4)c(C)n3n2)cc1OC | -21.6 | –
25 | Cc1cccc(-c2nc(CCNC(=O)COc3ccccc3)cs2)c1 | -12.9 | –
26 | N#C/C(=C\c1ccc(-c2cc(Cl)ccc2Cl)o1)C(=O)Nc1ccccc1C(=O)O | – | 28.2 µM (active)
27 | COc1ccc(-n2cc(-c3ccccc3)c3c(NC4CCCC4)ncnc32)cc1 | -13.8 | –
28 | Cc1ccc(C)c(N2CCN(C(=O)c3cc(S(=O)(=O)N4CCC(C)CC4)cn3C)CC2)c1 | -14.5 | –
29 | Cc1nc2nc(SCC(=O)NCc3ccccc3)nn2c(C)c1Cc1ccccc1Cl | -23.7 | –
30 | Cc1ccc(-n2cnc3cc(C(=O)NCCC4=CCCCC4)ccc32)c(C)c1 | -13.5 | –
31 | Cc1cccc(C)c1OCC(=O)N(Cc1ccco1)Cc1ccco1 | -0.167 | –
32 | Cc1cccc(N2CCN(C(=O)CS(=O)(=O)Cc3nc(-c4ccccc4C)oc3C)CC2C)c1 (stereo not given) | 2.05 | –
33 | Cc1cccc(NC(=O)CCn2nc(-c3ccccc3)c3ccccc3c2=O)c1 | -19.9 | –
34 | CCc1nnc2c(N3CCN(c4cccc(C)c4)C(C)C3)nc3ccccc3n12 (stereo not given) | -18.2 | –
35 | Cc1nn2c(=O)cc(COC(=O)c3ccc(NC(=O)C4CCCCC4)cc3)nc2s1 | -2.33 | –
36 | O=C(NCCn1cc(SCc2ccc(C(F)(F)F)cc2)c2ccccc21)c1cccs1 | 7.38 | –
37 | CCN(C(=O)CSc1nc(-c2ccccc2)no1)c1cccc(C)c1 | -1.82 | –
38 | CCOC(=O)C1=C(CN2CCN(c3ccccc3F)CC2)NC(=O)NC1c1ccc(Cl)cc1 (stereo not given) | -9.34 | –
39 | Cn1c(SCc2ccc(F)cc2)nc2ccc(C(=O)NCc3ccc(F)cc3)cc21 | -11.1 | –
40 | CCc1ccc(CNC(=O)c2cnc3sc(N(CC)CC)nn3c2=O)cc1 | -15.7 | –
41 | CCc1nnc(SCc2cccc(F)c2)c2cc3sc(C)cc3n12 | -18.8 | –
42 | Cc1ccc(N(CC(=O)N2CCN(c3cc(C)ccc3C)CC2)S(=O)(=O)c2c(C)nn(C)c2C)cc1 | -24.2 | –
43 | CC1(C)CCC2=C(O1)c1ccccc1C(=O)C2=O | – | 7.08 µM (active)
44 | CN(c1ncnc2onc(-c3cccc(Cl)c3)c12)C1CCCCC1 | -20.3 | –
45 | CCOC(=O)c1ccc(-n2c(N)c(C(=O)OC)c3nc4ccccc4nc32)cc1 | – | 25.1 µM (active)
